{
  "source": "PubChem BioAssay",
  "note": "Activity calls are given as the source filed them. The rule behind the calls is not given here.",
  "data": [
    {"test": "blockers of DNA damage checkpoint Chk1 activation – imaging, HeLa, hydroxyurea, phospho-Chk1 antibody, percent positive cells, primary screen (AID 1186)", "conditions": "hydroxyurea-induced phospho-Chk1 immunofluorescence imaging, higher = more signal", "values": [
      {"smiles": "O=C1OCCC/C=C\\[C@H]2OC34C=CCN(Cc5ccccc5)C(=O)[C@H]3N(CCCCCO)C(=O)[C@@H]4C12", "note": "(stereo not given in full)", "z-score": "-0.312 (inactive)"},
      {"smiles": "CO[C@H]1O[C@H](CO)[C@@H](OC(=O)Nc2ccc(C(F)(F)F)cc2)[C@H](OC(=O)Nc2ccccc2-c2ccccc2)[C@H]1OC(=O)Nc1ccccc1-c1ccccc1", "z-score": "0.83 (inactive)"},
      {"smiles": "COCCOC(=O)N1C(=O)[C@@]2(c3cc(C#CCCO)ccc31)[C@H](C(=O)N1CCN(c3ncccn3)CC1)[C@H]1C(=O)O[C@H](c3ccccc3)[C@H](c3ccccc3)N1[C@@H]2c1ccc(O)cc1", "z-score": "-0.416 (inactive)"},
      {"smiles": "[N-]=[N+]=NCc1ccccc1[C@H]1OC(c2ccc(OCCCO)cc2)=N[C@@]1(Cc1ccccc1)C(=O)N1CCOCC1", "z-score": "-0.11 (inactive)"},
      {"smiles": "C=CCC(OC(C)=O)[C@@H]1[C@@H](N(Cc2ccc(-c3ccccc3)cc2)C(=O)c2ccc(C)cc2)c2cc(OCCCO)ccc2N1C(=O)c1ccc2ccccc2c1", "note": "(stereo not given in full)", "z-score": "-0.363 (inactive)"},
      {"smiles": "CCCCC(O)C1C=CC2C(=O)N(C)C(=O)C2N1Nc1ccccc1", "note": "(stereo not given)", "z-score": "0.342 (inactive)"},
      {"smiles": "COCCOC(=O)N1C(=O)[C@@]2(c3cc(C#CCC(C(=O)OC)C(=O)OC)ccc31)[C@H](C(=O)N1CCCCCCC1)[C@H]1C(=O)O[C@H](c3ccccc3)[C@H](c3ccccc3)N1[C@@H]2c1ccccc1OCCO", "z-score": "0.122 (inactive)"},
      {"smiles": "COC(=O)[C@@]1(Cc2ccccc2)[C@H]2c3cc(C(=O)N4CCCC4)n(Cc4ccc(C(F)(F)F)nc4)c3C[C@H]2CN1C(=O)c1ccccc1", "z-score": "-0.0659 (inactive)"},
      {"smiles": "CN1C(=O)[C@]2(CCS(=O)(=O)c3ccccc3)N=C(c3ccc(OCCCO)cc3)O[C@@H]2c2ccccc21", "z-score": "-0.122 (inactive)"},
      {"smiles": "C=CCC(OC(C)=O)[C@@H]1[C@@H](N(Cc2cccc3ccccc23)C(=O)c2cccc3ccccc23)c2cc(OCCCO)ccc2N1C(=O)Cc1ccc2ccccc2c1", "note": "(stereo not given in full)", "z-score": "0.233 (inactive)"},
      {"smiles": "CCCCNC(=O)c1ccc(C#C[Si](C)(C)C)c(OC(C)=O)c1", "z-score": "0.0588 (inactive)"},
      {"smiles": "CCOC(=O)C1=CC[C@@H](c2ccccc2Cl)N(S(=O)(=O)c2ccc(C)cc2)[C@H]1c1cccc(OC)c1", "z-score": "0.0932 (inactive)"},
      {"smiles": "Cc1ccc(F)cc1S(=O)(=O)N[C@@H]1CCN(Cc2ccc3c(c2)OCO3)C1", "z-score": "-0.201 (inactive)"},
      {"smiles": "C#CCN(C/C=C/c1ccccc1)[C@H](CO[Si](C)(C)C(C)(C)C)c1ccccc1", "z-score": "0.229 (inactive)"},
      {"smiles": "N[C@@H](Cc1ccccc1)Cn1cc(C2(O)CCCCC2)nn1", "z-score": "0.43 (inactive)"},
      {"smiles": "COCCOC(=O)N1C(=O)[C@@]2(c3cc(C#CCC(C(=O)OC)C(=O)OC)ccc31)[C@H](c1ccc(OCCO)cc1)N1[C@H](c3ccccc3)[C@H](c3ccccc3)OC(=O)[C@H]1[C@@H]2C(=O)N1CCCCCCC1", "z-score": "-0.181 (inactive)"},
      {"smiles": "COc1ccc(NC(=O)O[C@H]2[C@H](OC(=O)Nc3ccc4c(c3)OCO4)[C@H](OC(=O)Nc3ccc4c(c3)OCO4)[C@@H](OC)O[C@@H]2CO)cc1", "z-score": "-0.246 (inactive)"},
      {"smiles": "COc1ccc(NN2C(C(O)c3cc(C(F)(F)F)cc(C(F)(F)F)c3)C=CC3C(=O)N(C4CCCCC4)C(=O)C32)cc1", "note": "(stereo not given)", "z-score": "-1.14 (inactive)"},
      {"smiles": "COCCOC(=O)N1C(=O)[C@@]2(c3cc(C#Cc4ccc(OC)cc4)ccc31)[C@H](C(=O)Nc1nc3ccccc3s1)[C@H]1C(=O)O[C@H](c3ccccc3)[C@H](c3ccccc3)N1[C@@H]2c1ccccc1OCCO", "z-score": "-0.338 (inactive)"},
      {"smiles": "C=C(COC)/C(=C/C[C@H](OC(=O)c1ccncc1)c1ccc(OCCO)cc1)c1cc(C(=O)OC)ccc1OC", "z-score": "0.203 (inactive)"},
      {"smiles": "COc1ccc([Si](C)(C)[C@H]2[C@H](CCO)O[C@@]3(C(=O)N(Cc4ccccc4)c4ccc(N(C=O)c5ccccc5)cc43)[C@@H]2C)cc1", "z-score": "1.75 (inactive)"},
      {"smiles": "C=CC[C@]1(C(=O)OC)N=C(c2ccc(OCCCO)cc2)O[C@H]1c1ccccc1N=[N+]=[N-]", "z-score": "-0.179 (inactive)"},
      {"smiles": "COc1ccccc1CN1C(=O)c2ccccc2[C@](Cc2ccccc2I)(C(=O)NCCCN(C)C)[C@@H]1c1ccc(CO)cc1", "z-score": "-0.215 (inactive)"},
      {"smiles": "CC1CC/C=C\\[C@H]2OC34C=CCN(c5ccc(Cl)cc5)C(=O)[C@H]3N(CCCO)C(=O)[C@]4(C)C2C(=O)O1", "note": "(stereo not given in full)", "z-score": "-0.226 (inactive)"},
      {"smiles": "CC[C@H](C)C(=O)O[C@H]1CC[C@]2(C)C3=C(CCC2C1(C)C)[C@]1(C)CC[C@H]([C@H](C)CCCC(C)C)[C@@]1(C)CC3", "note": "(stereo not given in full)", "z-score": "-0.719 (inactive)"}
    ]}
  ]
}
